Screens from PubChem BioAssay.
In the library only some 3.4% were active in any assay of this set; here they are far more common.
JMJD2E inh: qHTS Assay for Inhibitors of Human Jumonji Domain Containing 2E (JMJD2E) | 1.6% of 230,000 active | Potency, µM (series often up to 57.1 µM), without a hit: at the highest dose activity change, negative = inhibition, hits mostly inhibitors | AID 2147, 2009 | JMJD2E catalytic domain, FDH-coupled NADH fluorescence (FDH is formaldehyde dehydrogenase) | Lysine-specific demethylase 4E (Homo sapiens), B2RXH2; active means well fitted inhibition curve with a large enough effect, not every such curve was filed as active; inconclusive means small, poorly fitted or top-dose-only effect, or another doubt; inactive means no such curve, though single readings can be large or run the other way;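 further: 0% = wells with enzyme and -100% = buffer wells without enzyme; nearly all actives have a fitted effect of over 50% in size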
GoLoco inh red: qHTS Assay for Inhibitors of RGS12 GoLoco Motif Activity (Red Fluorophore); Guanine nucleotide-binding protein G(i) subunit alpha-1 (Homo sapiens), P63096; Gai1:RGS12 GoLoco peptide FP, rhodamine, 10 min; Potency, µM (top dose mostly 61.6 µM), for inactives: at the highest dose activity, negative = inhibition, hits mostly inhibitors; 0.44% of 230,000 active; AID 880, 2007; active means well fitted inhibition curve with a large enough effect, not every such curve was filed as active; inactive means no such curve, though single readings can be large or run the other way; further: nearly all actives have a fitted effect of over 30% in size
Target sequence (P63096 whole entry, looked up): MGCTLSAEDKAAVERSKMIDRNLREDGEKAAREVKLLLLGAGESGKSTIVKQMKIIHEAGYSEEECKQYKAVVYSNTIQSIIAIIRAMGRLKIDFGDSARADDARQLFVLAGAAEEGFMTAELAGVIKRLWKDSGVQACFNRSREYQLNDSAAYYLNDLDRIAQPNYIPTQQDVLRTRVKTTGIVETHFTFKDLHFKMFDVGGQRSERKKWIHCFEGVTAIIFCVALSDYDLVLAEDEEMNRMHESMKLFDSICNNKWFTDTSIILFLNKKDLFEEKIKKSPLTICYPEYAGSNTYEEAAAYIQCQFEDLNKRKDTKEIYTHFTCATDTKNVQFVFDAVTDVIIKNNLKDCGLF
Tau fibril FP: qHTS for Inhibitors of Tau Fibril Formation, Fluorescence Polarization. Microtubule-associated protein tau (Homo sapiens), P10636. K18 P301L tau heparin fibrillization, Alexa594 FP, 6 h. Potency, µM (top dose mostly 57.7 µM), without a hit: top-dose activity, negative = inhibition, usual class: inhibitors. 0.39% of 280,000 active; further: nearly all actives have a fitted effect of over 55% in size
Target sequence (P10636 561-689 P618L limits assumed): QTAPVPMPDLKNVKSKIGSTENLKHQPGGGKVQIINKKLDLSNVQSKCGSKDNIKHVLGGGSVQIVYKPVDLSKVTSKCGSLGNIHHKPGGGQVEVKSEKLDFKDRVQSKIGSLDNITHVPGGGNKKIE
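K18 P301L tau (15 uM unlabeled/0.24 uM Alexa 594-labeled, final) + compound + heparin 20 uM final; 100 mM NaOAc pH 7; 6 hr 37 C; ThT 30 uM final added, 1 hr RT; FP ex 555/em 632 nm.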
Tau fluor cs: Counterscreen qHTS for Inhibitors of Tau Fibril Formation, Fluorescence Polarization | tau K18 P301L Alexa594 fluorescence, heparin fibrillization | AID 1463, 2008 | Potency, µM (top dose mostly 57.7 µM), without a hit: top-dose activity change, negative = decrease | 0.93% of 280,000 active; further: nearly all actives have a fitted effect of over 55% in size
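Human tau K18 P301L (15 uM unlabeled, 0.24 uM Alexa 594-labeled) in 100 mM sodium acetate pH 7 with 20 uM heparin, 6 hr at 37 C. ThT 30 uM added, 1 hr ambient; Alexa 594 FP and total fluorescence read at 555/632 nm.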
Tau ThT inhib: qHTS for Inhibitors of Tau Fibril Formation, Thioflavin T Binding; recombinant tau K18 P301L, heparin-induced fibrillization, ThT fluorescence; Potency, µM (top dose mostly 57.4 µM), for inactives: at the highest dose activity, negative = inhibition, actives largely listed as inhibitors; 2.1% of 270,000 active; further: nearly all actives have a fitted effect of over 55% in size
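Fibril formation assay: tau K18 P301L at 15 uM with trace Alexa 594 label, heparin inducer 20 uM, pH 7 sodium acetate buffer, 37 C for 6 hr; endpoint ThT signal.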
The depositor's hits bear a star; ? = inconclusive; . = no result shown; [ ] = dose if it differs, or a comment. Unless noted, the call rests on the fitted dose curve; in most records, active means well fitted curve in the direction sought with a large enough effect; inconclusive means small, poorly fitted or top-dose-only effect, or another doubt; inactive means no such curve, though single readings can be large; an effect the other way counts as inactive or inconclusive. Unless noted, on the % scale 0 is the no-effect control and ±100 the full control effect; potency means the concentration at half of the fitted maximal effect.

SMILES	JMJD2E inh	GoLoco inh red	Tau fibril FP	Tau fluor cs	Tau ThT inhib
CC(=O)C1=C(O)C(=O)N(C)C1c1ccccc1[N+](=O)[O-] (stereo not drawn)	?	6%	?	-14%	16µM*
CN(C)c1ccc(NC(=S)NC(=O)/C=C/c2ccc(Cl)cc2)cc1	-7%	14%	-6%	?	10µM*
O=S(=O)(c1cccc(-c2csc(N/N=C/c3ccco3)n2)c1)N1CCOCC1	-18%	-7%	10%	13µM*[quencher]	14µM*
CCCn1c(O)c(N=Nc2ccc3ccccc3n2)c2ccccc21	15%	24%	0%	-6%	13µM*
O=C1C=C(N2CCN(c3ccccn3)CC2)C(=O)c2c(O)ccc(O)c21	.	6%[14.2 µM]	.	.	.
COc1cc(/C=N/NC(=O)c2cncc(Br)c2)cc([N+](=O)[O-])c1O	7.9µM*	7%	1%	-26%	13µM*
CSc1ccc(CCNC(=O)CCc2c(C)nc3c(-c4ccccc4)c(C)nn3c2C)cc1	.	.	-4%	-12%	-8%
O=C(NNC(=S)NC(=O)c1sc2ccccc2c1Cl)c1ccc(Cl)cc1	9%	-5%	4%	-23%	14µM*
COc1ccc(C2NC(=O)c3c(sc4c3CCN(C)C4)N2)cc1O (stereo not drawn)	.	.	-7%	-23%	5.6µM*
COc1ccc(Nc2cc(C)c3ccc(O)cc3n2)cc1	?	-19%	3%	?	.
Cc1ccc(S(=O)(=O)/C(C#N)=C/c2c[nH]c3ccccc23)cc1	-11%	16%	13µM*	10µM*[quencher]	?
COc1cc(Nc2c3c(nc4ccccc24)CCCC3)cc(OC)c1OC	4%	5%	1%	-24%	?
O=c1[nH][nH]c(-c2ccccc2O)c1C(C[N+](=O)[O-])c1ccc(Cl)cc1Cl (stereo not drawn)	-22%	10%	0%	-30%	-18%
CN(C(=S)Nc1ccc(SC(F)F)cc1)c1ccc(O)cc1	?	-21%	?	?	2.5µM*
CC(C)(C)C(=O)C(Oc1ccc(Cl)cc1)n1ccnc1 (stereo not drawn)	.	-17%	.	.	.
Cc1cccc(N=Cc2cc(Br)cc(Cl)c2O)c1	-5%	29%	-14%	-9%	14µM*
Oc1c(Br)cc(Br)cc1/C=N/NC(=S)N[C@H]1CC2C=CC1C2 (stereo partly drawn)	8.9µM*	-10%	?	?	?
CCn1c(C(=O)NCc2ccccc2)cc2sc(Cl)cc21	.	.	-5%	?	?
CCOc1ccc(C2C(C(=O)OC)=C(C)NC3=C2C(=O)c2ccccc23)cc1OC (stereo not drawn)	.	.	-5%	16µM*[quencher]	?
COc1ccc(CCNC(=O)CCCn2c(=O)c3ccccc3n(Cc3ccccc3)c2=O)cc1OC	.	.	-1%	-11%	-9%
COc1ccc(OC)c2sc(NC(=O)c3ccc(S(=O)(=O)N4CCCC4)cc3)nc12	.	.	-16%	-28%	-4%
COc1cc(-c2csc(C)n2)ccc1O	3%	0%	-4%	0%	-5%
CCOc1cc(/C=N/NC(=O)c2cccs2)cc([N+](=O)[O-])c1O	-15%	6%	3%	?	10µM*
CCCCCOc1ccc(/C=C/C(=O)Nc2sc(C(C)=O)c(C)c2C(=O)OCC)cc1OC	.	.	2%	-2%	-2%
COc1ccc(CCNCC(=O)Nc2ccc(C)c(S(=O)(=O)N(C)C)c2)cc1	28µM*	-8%	0%	-7%	-4%
SMILES	JMJD2E inh	GoLoco inh red	Tau fibril FP	Tau fluor cs	Tau ThT inhib
O=C1/C(=C/c2ccc(O)c([N+](=O)[O-])c2)SC(=S)N1Cc1ccccc1	-3%	117%	3%	?	7.1µM*
CN1CCc2c(sc3c2C(=O)NC(c2ccc(C(C)(C)C)cc2)N3)C1 (stereo not drawn)	.	.	?	-20%	16µM*
CN(C)c1ccc(C(=O)OCC(=O)N2CCOCC2)cc1	-14%	-9%	7%	-3%	1%
Cc1ccc(NC2Sc3ccccc3NC2=O)cc1 (stereo not drawn)	22µM*	-18%	?	-22%	16µM*
CCC(C)NC(=O)c1cc(-c2cccc(OC)c2)on1 (stereo not drawn)	.	.	-3%	-13%	-12%
O=C(Nc1cccc(Cl)c1)c1cnc2sc(N3CCCC3)nn2c1=O	.	.	1%	4%	3%
O=S(=O)(Nc1cc(F)ccc1F)c1ccc2[nH]c3c(c2c1)CCCCC3	.	.	?	13µM*[quencher]	-8%
CCOc1cc(/C=C2\NC(=S)N(c3c(C)n(C)n(-c4ccccc4)c3=O)C2=O)ccc1O	-4%	50%	-2%	0%	-18%
COc1ccc2c(c1)Cc1sc(NC(=O)c3cccs3)nc1-2	11µM*	11%	?	?	13µM*
CC(C)C[C@H](NC(=O)c1[nH]cnc1C(=O)Nc1ccc(CNC(=O)OC(C)(C)C)cc1)C(=O)OCc1ccccc1	32µM*	3%	10µM*	?	12%
COc1ccc(C(=O)Cn2c(=O)n3nc(CCn4nc(C)cc4C)nc3c3cc(OC)c(OC)cc32)cc1	.	.	?	-10%	-9%
O=C(N=Nc1c(O)[nH]c2ccccc12)c1cccs1	0%	-1%	-14%	-26%	10µM*
Cc1ccc(OC(=O)c2cc(-c3ccc4c(c3)OCCO4)on2)c(C)c1	.	.	-5%	-22%	?
CCc1ccccc1NC(=O)c1cc(S(=O)(=O)N2CCCc3ccccc32)ccc1F	.	.	-6%	-25%	-11%
COc1cc(O)c(C(C)=O)c(CC(=O)O)c1	25µM*	3%	-7%	-11%	?
COc1ccc(OCC(=O)N/N=C/c2ccc(N(C)C)cc2)cc1	?	-11%	?	?	2.5µM*
CC(=O)Nc1ccc(NC(=O)Nc2ccc3c(c2)N(C)C(=O)CS3)cc1	-3%	33%	3%	-20%	-14%
COc1cc([N+](=O)[O-])cc(/C=N/NC(=O)CSc2nnc(-c3ccccc3)n2C)c1O	20µM*	11%	1%	-5%	.
O=C1CC(Nc2ccc(N3CCOCC3)cc2)C(=O)N1c1ccccc1 (stereo not drawn)	-29%	-20%	-5%	-19%	16µM*
CCOC(=O)c1sc(N2N=C(C)/C(=C\c3ccc(OCC(=O)OC)cc3)C2=O)nc1C	22µM*	5%	12%	-19%	?
O=C(N/N=C/c1cn(-c2ccccc2)nc1-c1cc2ccccc2o1)c1ccccc1Br	0%	-4%	7%	4%	6%
Oc1ccc(N=Nc2ccc3c(c2)OCCO3)c(O)c1	-1%	13%	5%	?	3.2µM*
O=C1N=C(N2CCOCC2)S/C1=C1\C(=O)N(Cc2ccccc2)c2ccccc21	13%	3%	4%	-4%	?
O=C(N/N=C/c1ccc(N2CCCCC2)o1)c1ccccc1	-1%	-2%	2%	-3%	?
CC(=O)Nc1ccc(NC(=O)CCc2nc3cccnc3n2Cc2cccs2)cc1	.	.	4%	-14%	?
CCN(CC)c1ccc(-c2nc(-c3ccccc3C)no2)cc1[N+](=O)[O-]	.	.	1%	-15%	0%
